# Assay results: PubChem BioAssay (EPA / NIEHS)
# The source made the active and inactive calls. The calls were made as follows: active = hit-call score of the fitted dose curve at least 0.9, where 1 is the maximum; inactive = score below 0.9.
# Assay: ATG_ISRE_CIS: Attagene CIS-FACTORIAL HepG2 Assay for human Interferon Regulatory Factor 1 (IRF1) binding to an Interferon-Stimulated Response Element (ISRE) (AID 2282948)
# Conditions: HepG2 ISRE cis-reporter (Attagene), mRNA transcription readout; actives raise or lower the signal
# Procedure: ATG_CIS is a cell-based, multiplexed-readout assay that uses HepG2, a human liver cell line, with measurements taken at 24 hours after chemical dosing in a 24-well plate.ATG_ISRE_CIS is one of 52 assay component(s) measured or calculated from the ATG_CIS assay. It is designed to make measurements of mRNA induction, a form of inducible reporter, as detected with fluorescence intensity signals by Reverse transcription polymerase chain reaction (RT-PCR) and Capillary electrophoresis technology.Data from the assay component ATG_ISRE_CIS was analyzed into 1 assay endpoint. This assay endpoint, ATG_ISRE_CIS, was analyzed with bidirectional fitting relative to DMSO as the negative control and baseline of activity. Using a type of inducible reporter, measures of mRNA for gain or loss-of-signal activity can be used to understand the reporter gene at the transcription factor-level as they relate to the gene IRF1. Furthermore, this assay endpoint can be referred to as a primary readout, because this assay has produced multiple assay endpoints where this one serves a reporter gene function. To generalize the intended target to other relatable targets, this assay endpoint is annotated to the dna binding intended target family, where the subfamily is interferon regulatory factors.
# Human liver HepG2 cells are transiently transfected with multiple reporter transcription units (MRTUs) in 6-well plates using FuGene 6 reagent (Roche; 3 ml FuGene/1 mg DNA). The MRTU constructs are regulated by a cis-regulating element (promoter). […] A major difference between the CIS and TRANS system is that in CIS activities of endogenous TFs are measured, whereas the TRANS assay evaluates changes in activities of exogenous, chimeric NR-Gal4 proteins. […] At the end of 24 hour incubation, total RNA was isolated using TriZol reagent (Invitrogen). The isolated RNA is then reverse-transcribed using oligo(dT) primer and Mo-MLV reverse transcriptase (Invitrogen) with DNAse I (Ambion) treatment for 30 min. The one-tenth of the produced cDNA was amplified by PCR using Taq DNA polymerase (Invitrogen) and two reporter sequence-specific primers. The PCR products were fluorescently labeled by primer extension with 6-arboxyfluorescein (6-FAM) 5'-labeled reporter sequence-specific primer (2 min at 95 C, 20 s at 68 C and 10 min at 72 C) and these products were digested with 5U of HpaI (New England Biolabs) for 2h at 37 C. The fragments were purified using Qiaquick PCR columns (Qiagen), analyzed on an ABI 3130xL genetic analyzer (Applied Biosystems) with peak positions identified by using a set of X-rhodamine (ROX)-labeled MapMarker1000 molecular weight standards (BioVentures). The raw capillary electrophoresis data was processed using Attagraph software (Attagene).
Structure (SMILES),outcome,AC50
CC=Cc1ccc(OC)c(OC)c1,inactive,
COc1cccc(OC)c1O,inactive,
OCc1cccc(Oc2ccccc2)c1,inactive,
CC(C)C(OC(=O)c1ccccc1)C(C)(C)COC(=O)c1ccccc1 (stereo not given),inactive,
CCCC(O)C(O)CO (stereo not given),inactive,
CCCCCC(C=O)=Cc1ccccc1,,160 µM (active)
C[Si]1(C)O[Si](C)(C)O[Si](C)(C)O1,inactive,
Cc1ccc(OC(=O)c2ccccc2O)cc1,inactive,
Cc1cccc(Nc2ccccc2)c1,inactive,
CCC1(C)NC(=O)NC1=O (stereo not given),inactive,
CCOC(=O)CN,inactive,
Oc1ccc2cc(SSc3ccc4cc(O)ccc4c3)ccc2c1,,100 µM (active)
CCCCCCCCCCCC(=O)OCC(O)CO (stereo not given),inactive,
CCOC(=O)COC(=O)c1cc(Oc2ccc(C(F)(F)F)cc2Cl)ccc1[N+](=O)[O-],inactive,
CC(O)C1CCCCC1 (stereo not given),inactive,
O=C1OC(=O)c2c(Br)c(Br)c(Br)c(Br)c21,inactive,
CC[N+](C)(CC)CC,inactive,
CCCCCc1ccco1,inactive,
CC(=O)O[C@H]1C[C@@H]2CC[C@@]1(C)C2(C)C,inactive,
CCCCCC(C)=O,inactive,

Structure (SMILES),outcome,AC50
CCCC(=O)OCCc1ccccc1,inactive,
OC[C@H]1O[C@@H](Oc2ccc(O)cc2)[C@H](O)[C@@H](O)[C@@H]1O,inactive,
C#CC(C)N(C)C(=O)Nc1ccc(Cl)cc1 (stereo not given),inactive,
C=C(C)CNCC,inactive,
CC(C)CC(C)CC(O)CC(C)C (stereo not given),inactive,
NCCNc1cccc2ccccc12,inactive,
CCCCCCCC(=O)OCCCCCC,inactive,
BrCc1cccc(Oc2ccccc2)c1,inactive,
Nc1ccc(NCCO)c([N+](=O)[O-])c1,inactive,
CCNCCO,inactive,
Nc1c(Cl)cc(Cl)cc1[N+](=O)[O-],inactive,
CN(C)c1ccncc1,inactive,
CC(=O)Nc1ccc(C(=O)CCl)cc1,,6.86 µM (active)
C[C@H]1C[C@@H](O)CC(C)(C)C1,inactive,
Cc1ncc[nH]1,inactive,
C=C(C)C(=O)OCCOCCOCCOCCOC(=O)C(=C)C,inactive,
CCC(C)S (stereo not given),inactive,
Cc1[nH]c(=O)c(C#N)cc1-c1ccncc1,inactive,
CC(C)(CO)[C@@H](O)C(=O)NCCC(=O)O,inactive,
O=C(O)c1ccc(O)cc1,inactive,
